How the values were obtained:
[1] = biological target: Sphingosine kinase 1 (Homo sapiens) (UniProt Q9NYA1); conditions: at 1 µM;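 also: mean SPHK1 inhibition value reported from the GSK PKIS kinase panel screen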
[2] = biological target: T1, Sphingosine kinase 2 (Homo sapiens) (UniProt Q9NRA0); conditions: at 0.1 µM
T1 sequence (whole entry): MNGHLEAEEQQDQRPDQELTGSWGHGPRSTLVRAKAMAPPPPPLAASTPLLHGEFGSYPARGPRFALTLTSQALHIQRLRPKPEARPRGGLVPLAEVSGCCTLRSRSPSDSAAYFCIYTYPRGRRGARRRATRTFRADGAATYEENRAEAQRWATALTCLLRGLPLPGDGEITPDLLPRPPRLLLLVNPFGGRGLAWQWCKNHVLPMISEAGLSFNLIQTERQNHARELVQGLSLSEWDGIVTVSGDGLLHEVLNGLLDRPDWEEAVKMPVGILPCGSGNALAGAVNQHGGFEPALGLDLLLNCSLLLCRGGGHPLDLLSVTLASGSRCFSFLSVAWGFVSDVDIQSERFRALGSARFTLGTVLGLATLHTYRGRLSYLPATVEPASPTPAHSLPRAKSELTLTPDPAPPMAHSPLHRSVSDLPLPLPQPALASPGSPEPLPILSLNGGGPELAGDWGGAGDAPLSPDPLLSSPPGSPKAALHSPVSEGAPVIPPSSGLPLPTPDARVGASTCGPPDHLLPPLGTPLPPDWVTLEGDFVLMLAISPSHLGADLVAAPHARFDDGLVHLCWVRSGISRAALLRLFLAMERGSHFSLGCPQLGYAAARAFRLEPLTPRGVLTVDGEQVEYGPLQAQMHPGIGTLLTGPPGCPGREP

[3] = biological target: T1, Sphingosine kinase 2 (Homo sapiens); conditions: at 1 µM
[4] = biological target: Casein kinase II subunit alpha (Homo sapiens) (UniProt P68400); conditions: at 0.1 µM
Casein kinase II subunit alpha (Homo sapiens), sequence (P68400 whole entry, looked up): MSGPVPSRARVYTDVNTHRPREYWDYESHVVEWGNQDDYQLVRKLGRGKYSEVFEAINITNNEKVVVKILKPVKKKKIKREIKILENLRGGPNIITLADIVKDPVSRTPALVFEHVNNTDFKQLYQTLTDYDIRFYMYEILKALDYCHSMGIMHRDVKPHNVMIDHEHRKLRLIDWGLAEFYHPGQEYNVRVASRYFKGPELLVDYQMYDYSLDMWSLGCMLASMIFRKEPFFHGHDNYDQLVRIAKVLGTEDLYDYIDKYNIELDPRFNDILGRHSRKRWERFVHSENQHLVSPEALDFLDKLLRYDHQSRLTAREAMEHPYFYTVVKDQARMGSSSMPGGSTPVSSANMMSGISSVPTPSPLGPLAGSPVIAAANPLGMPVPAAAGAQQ

[5] = biological target: Casein kinase II subunit alpha (Homo sapiens) (UniProt P68400); conditions: at 1 µM
[6] = biological target: T2, Inhibitor of nuclear factor kappa-B kinase subunit alpha (Homo sapiens) (UniProt O15111); conditions: at 0.1 µM
T2 sequence (whole entry): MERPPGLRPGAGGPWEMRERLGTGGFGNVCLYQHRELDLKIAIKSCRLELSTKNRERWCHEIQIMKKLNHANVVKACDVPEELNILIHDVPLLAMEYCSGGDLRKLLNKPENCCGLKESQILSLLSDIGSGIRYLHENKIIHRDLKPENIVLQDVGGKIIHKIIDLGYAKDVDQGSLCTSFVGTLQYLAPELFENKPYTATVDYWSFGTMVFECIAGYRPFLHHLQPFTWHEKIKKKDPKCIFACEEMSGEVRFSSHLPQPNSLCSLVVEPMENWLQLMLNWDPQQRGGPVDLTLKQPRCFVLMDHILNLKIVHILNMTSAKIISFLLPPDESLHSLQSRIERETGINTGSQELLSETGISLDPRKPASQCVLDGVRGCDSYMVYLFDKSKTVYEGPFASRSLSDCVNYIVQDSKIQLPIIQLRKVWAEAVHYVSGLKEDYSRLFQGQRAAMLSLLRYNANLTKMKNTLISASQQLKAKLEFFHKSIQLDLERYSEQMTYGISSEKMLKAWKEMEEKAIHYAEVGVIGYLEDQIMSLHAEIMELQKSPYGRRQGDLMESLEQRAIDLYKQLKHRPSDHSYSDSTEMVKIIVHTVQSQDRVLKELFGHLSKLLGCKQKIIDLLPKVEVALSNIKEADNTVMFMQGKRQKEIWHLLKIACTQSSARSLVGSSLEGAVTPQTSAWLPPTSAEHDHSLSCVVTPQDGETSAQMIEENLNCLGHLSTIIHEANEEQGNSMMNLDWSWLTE

[7] = biological target: T2, Inhibitor of nuclear factor kappa-B kinase subunit alpha (Homo sapiens); conditions: at 1 µM
[8] = biological target: T3, Inhibitor of nuclear factor kappa-B kinase subunit beta (Homo sapiens) (UniProt O14920); conditions: at 0.1 µM
T3 sequence (whole entry): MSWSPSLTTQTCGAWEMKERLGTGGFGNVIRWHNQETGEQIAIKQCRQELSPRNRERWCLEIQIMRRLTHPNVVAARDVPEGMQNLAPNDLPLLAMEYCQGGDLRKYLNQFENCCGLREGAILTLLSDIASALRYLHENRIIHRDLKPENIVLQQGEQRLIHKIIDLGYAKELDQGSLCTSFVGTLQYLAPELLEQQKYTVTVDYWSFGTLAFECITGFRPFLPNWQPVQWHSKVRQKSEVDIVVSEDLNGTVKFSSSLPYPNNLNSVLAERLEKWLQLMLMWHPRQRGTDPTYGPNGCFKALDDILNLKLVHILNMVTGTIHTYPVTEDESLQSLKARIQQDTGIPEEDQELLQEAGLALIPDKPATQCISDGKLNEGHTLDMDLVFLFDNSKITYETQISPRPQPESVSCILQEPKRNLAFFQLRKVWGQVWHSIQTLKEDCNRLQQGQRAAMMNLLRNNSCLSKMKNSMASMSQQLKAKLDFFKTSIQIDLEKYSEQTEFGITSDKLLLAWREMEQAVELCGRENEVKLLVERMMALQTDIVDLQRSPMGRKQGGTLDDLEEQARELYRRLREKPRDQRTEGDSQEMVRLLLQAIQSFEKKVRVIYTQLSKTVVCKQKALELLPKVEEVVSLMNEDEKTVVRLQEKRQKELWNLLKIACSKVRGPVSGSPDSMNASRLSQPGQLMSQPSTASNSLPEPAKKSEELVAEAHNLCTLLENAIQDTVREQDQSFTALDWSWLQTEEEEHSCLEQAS

[9] = biological target: T3, Inhibitor of nuclear factor kappa-B kinase subunit beta (Homo sapiens); conditions: at 1 µM
[10] = biological target: T4, Inhibitor of nuclear factor kappa-B kinase subunit epsilon (Homo sapiens) (UniProt Q14164); conditions: at 0.1 µM;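 also: mean inhibition of IKKε reported, from the GSK PKIS dataset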
T4 sequence (whole entry): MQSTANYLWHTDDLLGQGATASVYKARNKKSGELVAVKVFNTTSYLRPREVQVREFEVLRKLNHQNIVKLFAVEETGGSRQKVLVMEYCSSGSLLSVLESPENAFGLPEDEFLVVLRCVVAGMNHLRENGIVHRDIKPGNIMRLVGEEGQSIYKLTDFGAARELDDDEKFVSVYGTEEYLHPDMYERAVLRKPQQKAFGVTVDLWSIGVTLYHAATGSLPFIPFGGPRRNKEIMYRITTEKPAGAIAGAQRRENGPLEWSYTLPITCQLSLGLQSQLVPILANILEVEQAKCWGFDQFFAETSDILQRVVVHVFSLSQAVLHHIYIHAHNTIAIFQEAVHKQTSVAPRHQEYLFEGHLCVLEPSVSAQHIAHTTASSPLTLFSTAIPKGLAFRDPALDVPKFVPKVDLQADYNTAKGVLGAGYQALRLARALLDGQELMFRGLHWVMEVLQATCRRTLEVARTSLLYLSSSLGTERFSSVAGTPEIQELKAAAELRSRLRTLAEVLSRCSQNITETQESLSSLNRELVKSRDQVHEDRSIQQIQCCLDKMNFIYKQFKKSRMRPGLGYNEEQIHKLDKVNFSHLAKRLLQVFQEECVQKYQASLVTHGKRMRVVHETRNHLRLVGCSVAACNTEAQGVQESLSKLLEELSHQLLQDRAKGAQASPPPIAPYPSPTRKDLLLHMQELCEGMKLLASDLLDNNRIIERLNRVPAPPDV

Sphingosine kinase 1 (Homo sapiens), sequence (Q9NYA1 whole entry): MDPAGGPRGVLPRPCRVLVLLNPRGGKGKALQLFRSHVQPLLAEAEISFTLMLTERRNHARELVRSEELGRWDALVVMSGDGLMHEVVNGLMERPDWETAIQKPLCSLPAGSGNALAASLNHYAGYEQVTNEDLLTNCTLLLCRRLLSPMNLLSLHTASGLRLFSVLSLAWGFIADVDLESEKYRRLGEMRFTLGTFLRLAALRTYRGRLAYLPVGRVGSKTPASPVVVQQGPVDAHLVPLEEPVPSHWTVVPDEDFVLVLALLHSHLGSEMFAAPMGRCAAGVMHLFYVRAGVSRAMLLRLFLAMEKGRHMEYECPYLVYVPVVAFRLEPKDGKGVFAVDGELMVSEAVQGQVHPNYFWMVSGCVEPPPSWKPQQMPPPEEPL

SMILES: COc1cc2ncnc(Nc3ccc(C)c(O)c3)c2cc1OC
- inhibition [1]: -3.1%
- inhibition [2]: -0.83%
- inhibition [3]: 0.12%
- inhibition [4]: 2.65%
- inhibition [5]: 6.37%
- inhibition [6]: 7.19%
- inhibition [7]: 11.6%
- inhibition [8]: 6.42%
- inhibition [9]: 6.01%
- inhibition [10]: 5.22%

Reference: ChEMBL document CHEMBL1961873, “Compounds: GSK PKIS; Assays: Nanosyn kinase panel” (2012)
